INS-1E GSIS act: GLuc luminescence reporter in INS-1E cells, primary screen for activators of glucose-dependent secretion of insulin | INS-1E GLuc reporter insulin secretion, 2-3 h | activation, % at 16.6 µM | hit rate 0.61% among 370,000 | AID 743287, 2014;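 active means lowest replicate activation of at least 40%, so every replicate reaches that level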;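 further: 0% = median of neutral control wells and 100% = median of IBMX positive control wells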
CaV13 ICDI inh: Primary screen for inhibitors of IQ motif and Ca2+-dependent inactivation inhibitor domain binding in CACNA1D, Förster resonance energy transfer in living cells, … | hit rate 0.098% among 340,000 | HEK cells, CFP/YFP FRET ICDI-IQ, plate reader, 10 min; percent FRET-ratio fall versus neutral wells | inhibition, % at 12.3 µM;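 active means mean replicate inhibition of at least 30% and at least 1% of replicates passing that level; inconclusive means only one of the two criteria is met; inactive means neither criterion is met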;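 further: 0% = median of the neutral control wells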
PGC1a acetyl inh: inhibitors of PGC1a acetylation signal, primary screen, cell-based, U2OS, AlphaScreen, inhibitor mode; hit rate 0.17% among 350,000; AlphaScreen anti-acetyl-lysine; with virally co-expressed GCN5 acetyltransferase; inhibition, % at 15.6 µM;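 active means every replicate shows inhibition of at least 40%; inconclusive means mean inhibition at least 40% but some replicate below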;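 further: 0% = neutral control wells and 100% = positive control wells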
ERAP1 HTS inh: human ERAP1 aminopeptidase inhibitors, primary screen, biochemical, single point, plate reader. recombinant ERAP1, Leu-AMC fluorescence, 60 min. inhibition, % at 10.7 µM. AID 652197, 2013. Endoplasmic reticulum aminopeptidase 1 (Homo sapiens), Q9NZ08. hit rate 0.15% among 340,000;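 active means mean replicate inhibition of at least 30%, or all replicates individually reaching that 30% level; inactive means mean below 30% and not every replicate reaching it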;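 further: 0% = neutral control wells and 100% = L-leucinethiol positive control wells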
Target sequence (Q9NZ08 whole entry, looked up): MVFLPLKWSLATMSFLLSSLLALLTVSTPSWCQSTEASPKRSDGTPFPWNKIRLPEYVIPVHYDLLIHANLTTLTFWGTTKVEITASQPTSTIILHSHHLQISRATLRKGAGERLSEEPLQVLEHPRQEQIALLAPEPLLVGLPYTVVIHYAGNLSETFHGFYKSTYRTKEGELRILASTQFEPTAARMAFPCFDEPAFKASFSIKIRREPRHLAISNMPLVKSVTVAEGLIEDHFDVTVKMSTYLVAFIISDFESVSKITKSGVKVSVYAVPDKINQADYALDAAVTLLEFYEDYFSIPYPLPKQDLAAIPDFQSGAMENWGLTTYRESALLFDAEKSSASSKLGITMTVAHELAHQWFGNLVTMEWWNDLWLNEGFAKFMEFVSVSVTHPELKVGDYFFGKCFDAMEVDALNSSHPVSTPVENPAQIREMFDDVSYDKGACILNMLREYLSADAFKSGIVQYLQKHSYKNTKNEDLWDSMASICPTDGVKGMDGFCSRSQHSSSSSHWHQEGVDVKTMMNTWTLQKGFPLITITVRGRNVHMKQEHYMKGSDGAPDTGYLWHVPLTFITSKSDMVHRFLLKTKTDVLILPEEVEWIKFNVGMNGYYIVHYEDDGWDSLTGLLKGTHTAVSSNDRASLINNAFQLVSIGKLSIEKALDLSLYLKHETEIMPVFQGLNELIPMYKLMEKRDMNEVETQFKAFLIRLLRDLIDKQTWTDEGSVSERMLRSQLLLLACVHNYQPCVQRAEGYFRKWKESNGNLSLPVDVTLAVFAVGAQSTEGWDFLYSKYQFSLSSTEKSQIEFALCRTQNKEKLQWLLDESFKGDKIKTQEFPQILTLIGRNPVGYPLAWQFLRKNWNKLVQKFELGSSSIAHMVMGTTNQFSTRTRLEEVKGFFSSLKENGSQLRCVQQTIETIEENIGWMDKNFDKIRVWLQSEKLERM
rRNA inh HTS: reduced GFP signal of wild-type E. coli, primary screen, bacterial rRNA inhibitor project, GFP/RFP fluorescence, OD600, single point | hit rate 1.6% among 350,000 | GFP signal change (wild-type ribosome), % (concentration not given with the values) | E. coli WT GFP vs humanized-ribosome RFP mutants, 24 h; hits give low values; DMSO median 0, no signal -100;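 active means significant combined selectivity score with lowered wild-type GFP, culture density cut under 30%, mutant RFP and density less affected; inactive means any of these conditions unmet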
DENV2 CPE: inhibitors of DENV2 cytopathic effect, primary screen, cell-based, plate reader, single concentration; CPE inhibition, % at 9.99 µM; DENV2-infected cells, cytopathic effect rescue; AID 651640, 2012; hit rate 1.7% among 350,000; in the data active means CPE inhibition above about 20%, passing the limit was not always enough; inconclusive means no clear call, values can overlap the other calls; tested in BHK-21 cells;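 further: 0% = median of neutral control wells and 100% = median of positive control wells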
* = called active by the depositor; ? = inconclusive; nt = no result given; ! = not active in a repeat. Only some compounds are listed: those with a hit (about 3.2% of all), similar ones and a draw of the others.

SMILES	INS-1E GSIS act	CaV13 ICDI inh	PGC1a acetyl inh	ERAP1 HTS inh	rRNA inh HTS	DENV2 CPE
CN1CCN(CCCNC(=O)c2ccc(/C=C3\Sc4ccccc4N(Cc4ccc(F)cc4)C3=O)cc2)CC1	76.1*	-13.7	3.0	1.4	-57.1	6.8
CCCN1C[C@@H](C)[C@@H](OC)CN(C)C(=O)c2cc(NC(=O)CC(F)(F)F)ccc2OC[C@@H]1C	-3.5	nt	5.0	-0.1	-0.4	55.8*
O=C(c1ccc(F)cc1)N1CCCCN2[C@H](C1)[C@H](c1ccc(C#CC3(O)CCCC3)cc1)[C@@H]2CO	5.8	nt	-2.0	1.2	1.3	42.5*
C/C=C/c1ccc([C@H]2[C@@H](CO)N(C(=O)C3CCC3)[C@@H]2CNC(=O)NC(C)C)cc1	-2.6	nt	nt	-1.3	-2.9	79.6*
Cc1ccc(N=C2NC(=O)/C(=C\c3cccs3)S2)cc1C	33.4	nt	nt	1.8	1.4	4.3
Cc1nnn(-c2nonc2N)c1C(=O)N/N=C/c1ccccc1O	1.1	-6.2	nt	nt	nt	nt
C[C@@H]1CN([C@H](C)CO)C(=O)c2cccc(NC(=O)Nc3ccc(F)cc3)c2O[C@H]1CN(C)Cc1ccc(C(F)(F)F)cc1	-19.6	nt	-1.3	-1.0	1.0	nt
C[C@H](CO)N1C[C@H](C)[C@@H](CN(C)C(=O)c2ccccc2)OCCCC[C@H](C)Oc2ccc(NC(=O)C3CCCCC3)cc2C1=O	-9.2	nt	11.8	-0.6	-3.4	33.6*
COc1ccc(NS(=O)(=O)c2ccc3c(c2)OCCO3)cc1OC	-26.8	-5.2	21.2	0.2	4.7	-0.6
O=C(O)c1cccc(CSc2nc(-c3ccccc3)cc(C(F)(F)F)n2)c1	nt	-3.9	nt	2.3	-56.3	-5.1
CCNC(=O)C[C@H]1CC[C@@H]2[C@H](COC[C@H](O)CN2Cc2ccc(Cl)c(Cl)c2)O1	-5.9	nt	1.8	0.3	0.0	81.9*
COc1ccc(C[C@@H]2CCn3nncc3COC[C@H](c3ccccc3)NC2=O)cc1	9.9	nt	nt	nt	-3.7	nt
CC(=O)Nc1ccc(C=NNc2nnc(NN=Cc3ccc(NC(C)=O)cc3)c3ccccc23)cc1	3.1	-6.3	nt	2.6	-16.3*	-4.8
C[C@@H]1CN([C@H](C)CO)C(=O)Cc2cc(NS(=O)(=O)c3cn(C)cn3)ccc2O[C@@H]1CN(C)CC1CCCCC1	4.2	nt	-3.8	0.3	1.4	34.3*
CCCNC(=O)C1(C)CCCN(Cc2ccc(Cl)cc2)C1 (stereo unspecified)	nt	-6.2	9.3	-0.6	3.5	0.7
C/C=C/c1ccc([C@@H]2[C@H](CO)N(CC3CC3)C23CN(C(=O)COC)C3)cc1	-3.4	nt	1.6	-1.5	-2.0	9.7
COCC(=O)NC[C@H]1[C@H](c2ccc(C3=CCCC3)cc2)[C@H](CO)N1C(C)=O	-0.3	nt	14.0	0.1	0.4	-7.7
O=C(Cc1ccccn1)NCC[C@H]1CC[C@H](NS(=O)(=O)c2ccc(F)cc2)[C@@H](CO)O1	-1.4	nt	7.8	2.1	3.8	-6.0
Cc1ccc(NC(=O)c2cc3ccccc3oc2=N)cc1	5.2	-19.6	nt	-3.8	-3.0	-6.7
Nc1cccc2nsnc12	-9.8	-2.8	1.6	nt	0.1	0.2
COc1ccc(S(=O)(=O)N(C)C[C@H]2Oc3ccc(NC(=O)Nc4ccc5c(c4)OCO5)cc3CC(=O)N([C@@H](C)CO)C[C@@H]2C)cc1	11.7	-6.6	6.0	0.2	-1.3	96.8*
N#Cc1ccc(-c2ccc3c(c2)[C@@H]2[C@@H](CCN2S(=O)(=O)c2cccc(F)c2)[C@H](CO)N3)cc1	10.8	nt	-18.9	0.3	-8.9	34.1*
c1coc(-c2nn3c(-c4ccco4)nnc3s2)c1	nt	-5.8	9.7	nt	nt	nt
COc1cccc(OC)c1C(=O)NC(=S)Nc1ccc2c(c1)Cc1ccccc1-2	-8.1	-4.2	nt	-1.7	2.6	nt
CCC(=O)Nc1ccc2c(c1)OC[C@@H](C)N(C(=O)Nc1ccccc1F)C[C@@H](C)[C@H](OC)CN(C)C2=O	14.1	nt	3.4	1.8	0.8	22.2*
SMILES	INS-1E GSIS act	CaV13 ICDI inh	PGC1a acetyl inh	ERAP1 HTS inh	rRNA inh HTS	DENV2 CPE
O=C(N[C@H]1CC[C@H](CCNS(=O)(=O)c2ccc(F)cc2)O[C@@H]1CO)C1CCCC1	-5.6	nt	6.3	-1.0	-2.9	32.5*
CCCC(NC(=O)Cc1c(C)c2cc3c(C)c(C)oc3c(C)c2oc1=O)C(=O)N[C@@H](Cc1ccccc1)C(=O)O (stereo partly specified)	nt	nt	6.2	-0.3	nt	48.8*
CCN(CC)S(=O)(=O)c1ccc(NC(=O)C2CCCN(C(=O)c3ccc(Cl)cc3)C2)cc1 (stereo unspecified)	-6.8	-5.1	nt	-0.4	-22.7*	3.6
CCn1c(=N)n(CC(O)COc2ccc(C)cc2)c2ccccc21 (stereo unspecified)	23.7	-5.2	nt	-1.1	-11.4	1.7
CCCN(CCC)C1=CC(=[N+]2CCCC2)CC(C)(C)C1	-13.6	-2.4	nt	9.1	-47.5*	-3.3
O=C(C1=C[C@@H](c2ccc(C(F)(F)F)cc2)C[C@@H](OCc2ccc(CO)cc2)O1)N1CCOCC1	-25.1	-11.3	-19.3	1.2	-8.3	25.0*!
O=C(Cc1ccccn1)NCC[C@H]1CC[C@H](NS(=O)(=O)c2ccc(Cl)cc2)[C@H](CO)O1	2.2	nt	-3.4	-3.6	-5.1	6.3
CC(C)(C)NC(=S)Nc1cccc(C(F)(F)F)c1	1.3	11.3	-1.4	-0.8	-48.5*	-7.1
CO[C@H]1CN(C)C(=O)c2ccc(NC(=O)Nc3ccc(C(F)(F)F)cc3)cc2OC[C@H](C)NC[C@@H]1C	-16.7	nt	-1.1	2.4	-29.6	68.2*
COc1ccc(S(=O)(=O)N(C)C[C@H]2OCCCC[C@H](C)Oc3ccc(N(C)C)cc3C(=O)N([C@H](C)CO)C[C@@H]2C)cc1	8.3	-5.1	0.5	-9.8	-0.3	23.3*!
COc1ccc(Cl)cc1NC(=O)Nc1cccc([N+](=O)[O-])c1C	-27.6	-4.7	nt	-2.4	-31.8*	nt
O=C(Nc1nccs1)C(F)(F)C(F)(F)C(F)(F)C(=O)Nc1nccs1	nt	-4.3	7.9	0.6	-26.9*	3.8
C#CCN(C[C@@H]1[C@@H](OC(=O)NCc2ccco2)[C@@H](OC(=O)NCc2ccco2)Cn2c(=O)ccc(=O)n21)S(=O)(=O)c1ccc(C)cc1	-17.1	-1.5	-23.3	-1.4	nt	-8.7
C[C@H](CO)N1C[C@H](C)[C@H](CN(C)C)Oc2cc(-c3cncnc3)ccc2S1(=O)=O	9.8	nt	-7.1	1.7	5.7	0.3
COc1ccc(-c2ccccc2[C@@H]2[C@H](C#N)N(C(=O)c3cccnc3)[C@H]2CO)cc1	-6.0	nt	-5.7	-3.7	-4.0	16.5
Cc1cccc(C)c1OCC(O)CNC(C)C (stereo unspecified)	nt	nt	-7.8	nt	nt	nt
